Experimental data reported in the supplement of paper PMC10849652.
Targets with a hit are over-represented here; the source holds about 8,800 in all. About 0.5% of all pairs of compound and target were hits.

Columns and labels:
Assay in all cases: log2 fold change, soluble protein after heating vs DMSO (PISA); higher = thermal stabilisation; K562 lysate, 10 uM; active = over 0.2 and 3.5 SD of the protein, either way, in both replicates (recomputed)
[1] = compound: C1=CC=C(C=C1)[C@H](COC2=CC3=C(C=C2)NC(=O)N3)NC(=O)C4=CC=CN(C4=O)CC5=CC(=C(C=C5)F)F
Outline: (§1)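 Pellets of K562 cells were dounce-homogenised in PBS pH 7.4 with 1 mM MgCl2, and the crude extract was held at 1 mg/mL protein for a 30 min treatment with 10 μM compound. Aliquots were heated for 3 min over 48°C-58°C and pooled before NP-40 was added to 0.5% at 4°C. The supernatant from 21,000xg for 90 min was quantified by TMTpro 16plex LC-MS/MS with channel sums equalised. Values are reported from duplicates as log-two fold change in thermal stability relative to solvent controls.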

[2] = compound: CC1=C(SC2=C1C(=N[C@H](C3=NN=C(N32)C)CC(=O)N)C4=CC=C(C=C4)Cl)C
Outline: as §1

[3] = compound: CC1=C2C(=CC=C1)N=C(N(C2=O)C3=CC=CC=C3C)CN4C=NC5=C(N=CN=C54)N
Outline: as §1

[4] = compound: Cc1sc2c(c1C)C(c1ccc(Cl)cc1)=N[C@@H](CC(=O)OC(C)(C)C)c1nnc(C)n1-2
Outline: as §1

[5] = compound: c1ccc([C@@H]2C[C@H]2NC2CCNCC2)cc1
Outline: as §1

UniProt O95347, sequence (O95347 whole entry, looked up): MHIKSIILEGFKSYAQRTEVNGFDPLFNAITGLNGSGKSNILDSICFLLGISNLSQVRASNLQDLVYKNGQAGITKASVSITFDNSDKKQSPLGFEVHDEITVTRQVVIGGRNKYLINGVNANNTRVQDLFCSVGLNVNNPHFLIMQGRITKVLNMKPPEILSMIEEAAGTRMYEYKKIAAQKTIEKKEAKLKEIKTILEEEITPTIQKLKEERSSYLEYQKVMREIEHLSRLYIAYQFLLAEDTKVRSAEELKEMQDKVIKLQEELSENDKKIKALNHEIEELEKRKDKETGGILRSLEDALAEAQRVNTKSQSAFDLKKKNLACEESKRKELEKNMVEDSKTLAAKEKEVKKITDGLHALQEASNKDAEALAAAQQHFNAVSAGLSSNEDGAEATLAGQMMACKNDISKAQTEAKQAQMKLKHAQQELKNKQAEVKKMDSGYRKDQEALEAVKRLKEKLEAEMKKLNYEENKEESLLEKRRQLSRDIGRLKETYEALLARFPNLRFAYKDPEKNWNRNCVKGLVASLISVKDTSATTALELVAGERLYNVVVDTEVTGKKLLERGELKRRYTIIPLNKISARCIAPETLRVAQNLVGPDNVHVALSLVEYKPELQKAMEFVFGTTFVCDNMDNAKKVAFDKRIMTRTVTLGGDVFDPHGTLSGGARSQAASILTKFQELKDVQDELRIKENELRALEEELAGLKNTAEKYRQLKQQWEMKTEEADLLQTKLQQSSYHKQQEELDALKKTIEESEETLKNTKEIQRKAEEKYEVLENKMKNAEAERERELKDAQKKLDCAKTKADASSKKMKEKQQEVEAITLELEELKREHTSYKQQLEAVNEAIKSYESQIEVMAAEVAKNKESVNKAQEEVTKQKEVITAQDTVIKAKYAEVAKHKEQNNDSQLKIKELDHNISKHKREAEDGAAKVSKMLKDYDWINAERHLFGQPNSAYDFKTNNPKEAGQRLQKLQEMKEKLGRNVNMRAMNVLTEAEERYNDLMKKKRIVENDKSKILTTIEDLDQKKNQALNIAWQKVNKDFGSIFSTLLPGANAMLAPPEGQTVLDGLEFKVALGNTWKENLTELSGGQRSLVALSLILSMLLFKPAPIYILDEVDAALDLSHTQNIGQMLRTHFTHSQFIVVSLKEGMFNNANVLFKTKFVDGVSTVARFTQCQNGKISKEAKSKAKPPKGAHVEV
UniProt P51532, sequence (P51532 whole entry, looked up): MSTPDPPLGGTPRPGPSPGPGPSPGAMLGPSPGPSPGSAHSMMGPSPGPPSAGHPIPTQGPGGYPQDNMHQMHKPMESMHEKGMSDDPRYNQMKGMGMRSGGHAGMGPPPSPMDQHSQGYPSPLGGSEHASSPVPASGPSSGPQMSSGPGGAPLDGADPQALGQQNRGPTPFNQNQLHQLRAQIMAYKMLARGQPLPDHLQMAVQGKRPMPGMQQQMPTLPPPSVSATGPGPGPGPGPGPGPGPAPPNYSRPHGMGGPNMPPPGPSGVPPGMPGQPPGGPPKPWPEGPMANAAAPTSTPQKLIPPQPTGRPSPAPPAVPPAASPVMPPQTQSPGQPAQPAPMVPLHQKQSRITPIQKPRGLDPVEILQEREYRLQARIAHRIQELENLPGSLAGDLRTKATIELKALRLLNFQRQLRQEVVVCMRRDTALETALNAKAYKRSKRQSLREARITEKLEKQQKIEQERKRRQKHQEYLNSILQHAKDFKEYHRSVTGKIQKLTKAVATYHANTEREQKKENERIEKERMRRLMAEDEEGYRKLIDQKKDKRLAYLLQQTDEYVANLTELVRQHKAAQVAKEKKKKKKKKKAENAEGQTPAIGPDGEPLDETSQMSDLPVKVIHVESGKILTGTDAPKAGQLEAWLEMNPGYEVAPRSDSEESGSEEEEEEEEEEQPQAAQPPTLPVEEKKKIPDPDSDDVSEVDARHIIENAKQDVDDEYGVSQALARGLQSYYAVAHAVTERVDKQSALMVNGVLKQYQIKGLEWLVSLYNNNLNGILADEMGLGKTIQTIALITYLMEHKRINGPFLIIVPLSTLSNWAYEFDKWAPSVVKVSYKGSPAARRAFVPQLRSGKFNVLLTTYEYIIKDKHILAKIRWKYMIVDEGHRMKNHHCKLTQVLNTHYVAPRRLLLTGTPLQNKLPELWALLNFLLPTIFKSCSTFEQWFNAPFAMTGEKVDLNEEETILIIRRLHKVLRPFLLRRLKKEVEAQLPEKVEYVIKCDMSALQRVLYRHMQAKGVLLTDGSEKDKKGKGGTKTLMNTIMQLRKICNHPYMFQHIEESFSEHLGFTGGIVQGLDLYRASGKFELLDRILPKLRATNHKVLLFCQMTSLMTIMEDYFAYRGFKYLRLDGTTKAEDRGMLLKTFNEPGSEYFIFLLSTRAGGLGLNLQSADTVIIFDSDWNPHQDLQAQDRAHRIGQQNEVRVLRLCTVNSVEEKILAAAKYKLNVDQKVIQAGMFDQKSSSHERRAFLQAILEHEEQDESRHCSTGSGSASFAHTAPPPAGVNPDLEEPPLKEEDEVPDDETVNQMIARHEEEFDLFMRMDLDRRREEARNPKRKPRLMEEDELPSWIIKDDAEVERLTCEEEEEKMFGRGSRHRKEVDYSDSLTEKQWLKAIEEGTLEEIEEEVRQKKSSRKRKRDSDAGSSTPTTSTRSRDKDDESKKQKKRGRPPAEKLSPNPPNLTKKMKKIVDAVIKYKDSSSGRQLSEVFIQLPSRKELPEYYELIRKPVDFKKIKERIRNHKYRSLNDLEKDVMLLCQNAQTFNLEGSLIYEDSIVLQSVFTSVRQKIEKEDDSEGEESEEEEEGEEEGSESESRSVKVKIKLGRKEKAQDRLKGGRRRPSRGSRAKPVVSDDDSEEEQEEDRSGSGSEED
UniProt Q13242, sequence (Q13242 whole entry, looked up): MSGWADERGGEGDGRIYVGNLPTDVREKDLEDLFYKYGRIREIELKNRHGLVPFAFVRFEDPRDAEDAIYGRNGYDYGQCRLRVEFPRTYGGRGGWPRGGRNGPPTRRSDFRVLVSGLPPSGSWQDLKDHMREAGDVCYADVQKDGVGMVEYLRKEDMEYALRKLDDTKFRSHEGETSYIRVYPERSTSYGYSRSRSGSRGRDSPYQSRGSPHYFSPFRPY
UniProt P35610, sequence (P35610 whole entry, looked up): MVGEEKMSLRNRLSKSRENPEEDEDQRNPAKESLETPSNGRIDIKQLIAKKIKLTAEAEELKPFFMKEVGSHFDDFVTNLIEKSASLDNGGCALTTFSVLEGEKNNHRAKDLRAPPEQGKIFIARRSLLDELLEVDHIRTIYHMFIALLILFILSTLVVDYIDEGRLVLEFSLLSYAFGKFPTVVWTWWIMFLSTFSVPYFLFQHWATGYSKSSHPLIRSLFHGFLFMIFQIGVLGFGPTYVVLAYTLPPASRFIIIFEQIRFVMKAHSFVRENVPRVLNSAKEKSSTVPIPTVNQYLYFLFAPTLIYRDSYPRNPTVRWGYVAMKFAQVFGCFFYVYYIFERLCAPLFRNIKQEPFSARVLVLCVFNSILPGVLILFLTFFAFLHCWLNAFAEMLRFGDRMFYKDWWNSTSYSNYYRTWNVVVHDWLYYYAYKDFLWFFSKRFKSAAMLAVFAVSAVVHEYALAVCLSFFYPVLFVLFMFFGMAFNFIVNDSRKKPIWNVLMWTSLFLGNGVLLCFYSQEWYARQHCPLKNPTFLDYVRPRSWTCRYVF
UniProt Q14849, sequence (Q14849 whole entry, looked up): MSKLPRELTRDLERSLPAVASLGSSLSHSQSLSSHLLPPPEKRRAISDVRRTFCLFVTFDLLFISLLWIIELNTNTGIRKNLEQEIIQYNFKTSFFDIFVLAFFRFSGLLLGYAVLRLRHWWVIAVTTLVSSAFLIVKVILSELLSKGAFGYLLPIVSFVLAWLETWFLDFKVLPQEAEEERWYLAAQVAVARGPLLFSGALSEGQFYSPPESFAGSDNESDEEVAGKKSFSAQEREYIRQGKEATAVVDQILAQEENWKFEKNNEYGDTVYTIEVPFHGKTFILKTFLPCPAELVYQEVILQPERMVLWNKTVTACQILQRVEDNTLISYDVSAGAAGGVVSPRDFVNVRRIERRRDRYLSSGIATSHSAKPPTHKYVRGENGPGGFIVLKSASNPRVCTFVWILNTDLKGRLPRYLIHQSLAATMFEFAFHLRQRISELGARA
UniProt Q15208, sequence (Q15208 whole entry, looked up): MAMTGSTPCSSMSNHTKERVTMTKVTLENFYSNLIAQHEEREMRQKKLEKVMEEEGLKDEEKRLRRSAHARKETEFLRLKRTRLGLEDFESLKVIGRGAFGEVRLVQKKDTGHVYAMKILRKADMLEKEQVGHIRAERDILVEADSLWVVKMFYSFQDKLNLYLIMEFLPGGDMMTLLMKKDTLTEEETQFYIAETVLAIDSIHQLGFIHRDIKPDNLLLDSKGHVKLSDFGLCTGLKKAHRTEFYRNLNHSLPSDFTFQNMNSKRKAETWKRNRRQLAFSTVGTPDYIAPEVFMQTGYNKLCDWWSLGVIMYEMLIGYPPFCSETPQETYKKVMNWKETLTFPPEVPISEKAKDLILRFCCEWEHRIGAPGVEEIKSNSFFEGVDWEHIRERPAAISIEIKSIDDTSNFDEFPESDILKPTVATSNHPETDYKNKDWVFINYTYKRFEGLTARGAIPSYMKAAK
UniProt Q16637, sequence (Q16637 whole entry, looked up): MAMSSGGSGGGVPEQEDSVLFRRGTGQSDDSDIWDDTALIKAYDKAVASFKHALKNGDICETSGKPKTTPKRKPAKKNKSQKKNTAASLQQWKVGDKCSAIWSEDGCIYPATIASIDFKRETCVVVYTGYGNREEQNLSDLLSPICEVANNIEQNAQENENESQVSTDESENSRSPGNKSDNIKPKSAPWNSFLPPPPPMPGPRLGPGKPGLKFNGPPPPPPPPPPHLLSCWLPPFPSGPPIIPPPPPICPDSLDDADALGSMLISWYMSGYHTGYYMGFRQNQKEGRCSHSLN

Target | log2 fold change [1] | log2 fold change [2] | log2 fold change [3] | log2 fold change [4] | log2 fold change [5]
SMAP2 (UniProt Q8WU79) | 0.02 (inactive) | -0.002 (inactive) | 0.029 (inactive) | 0.049 (inactive) | 0.02 (inactive)
STARD3 isoform 3 (UniProt Q14849) | -0.015 (inactive) | 0.007 (inactive) | 0 (inactive) | -0.004 (inactive) | 0 (inactive)
SSB (UniProt E7ERC4) | -0.137 (inactive) | 0.12 (inactive) | 0.186 (inactive) | -0.105 (inactive) | 0.444 (inactive)
SRSF9 (UniProt Q13242) | 0.015 (inactive) | 0.024 (inactive) | -0.076 (inactive) | 0.06 (inactive) | -0.014 (inactive)
SMG6 (UniProt Q86US8) | 0.097 (inactive) | -0.041 (inactive) | -0.043 (inactive) | 0.076 (inactive) | 0.073 (inactive)
SMN1 (UniProt Q16637) | 0.083 (inactive) | -0.054 (inactive) | 0.054 (inactive) | -0.012 (inactive) | 0.024 (inactive)
SMC2 (UniProt O95347) | -0.007 (inactive) | 0.018 (inactive) | 0.016 (inactive) | 0.003 (inactive) | 0.069 (inactive)
SMARCA4 (UniProt P51532) | -0.034 (inactive) | 0.016 (inactive) | 0.003 (inactive) | 0.014 (inactive) | 0.055 (inactive)
SOAT1 (UniProt P35610) | 0.041 (inactive) | -0.002 (inactive) | -0.008 (inactive) | 0.282 (active) | -0.06 (inactive)
STK38 (UniProt Q15208) | -0.089 (inactive) | -0.02 (inactive) | -0.014 (inactive) | -0.012 (inactive) | -0.066 (inactive)
